Experimental data published in PubChem BioAssay (NCATS).
Unmarked numbers belong to inactive results. Records with an inconclusive call do not appear. Active and inactive are the calls of the source. Unless noted, calls come from the whole dose curve; as a rule, active = well fitted curve in the direction sought with a large enough effect; inconclusive = small, poorly fitted or top-dose-only effect, or another doubt; inactive = no such curve, though single readings can be large; an effect the other way counts as inactive or inconclusive.

What was measured:
[1] = molecular target: Lysosomal acid glucosylceramidase (Homo sapiens) (UniProt P04062); test: Glucocerebrosidase-p2 (AID 348; in the data active = potency below about 10 µM; note: potency is the fitted concentration of half-maximal effect); conditions: purified GBA, blue fluorogenic substrate, 40 min
Lysosomal acid glucosylceramidase (Homo sapiens), sequence (P04062 whole entry, looked up): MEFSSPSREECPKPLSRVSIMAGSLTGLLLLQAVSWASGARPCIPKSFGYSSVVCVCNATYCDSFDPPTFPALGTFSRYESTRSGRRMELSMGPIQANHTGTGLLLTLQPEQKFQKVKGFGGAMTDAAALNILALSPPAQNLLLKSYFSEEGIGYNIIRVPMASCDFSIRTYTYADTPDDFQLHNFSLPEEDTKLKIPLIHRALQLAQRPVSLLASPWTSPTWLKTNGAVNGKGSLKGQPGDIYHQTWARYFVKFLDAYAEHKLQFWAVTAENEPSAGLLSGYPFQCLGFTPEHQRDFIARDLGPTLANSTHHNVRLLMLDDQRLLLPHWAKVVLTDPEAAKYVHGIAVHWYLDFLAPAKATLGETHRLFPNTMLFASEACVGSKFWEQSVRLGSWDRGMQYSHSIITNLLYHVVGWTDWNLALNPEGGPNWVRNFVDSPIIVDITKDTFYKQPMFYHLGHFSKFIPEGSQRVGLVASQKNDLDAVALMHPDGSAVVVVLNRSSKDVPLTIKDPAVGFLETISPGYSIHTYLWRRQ
Method in brief: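 Compounds titrated from 0.6 nM upwards against 0.2 nM enzyme in pH 5.9 citric acid/KH2PO4, taurocholate, tween-20; blue fluorogenic substrate 80 uM, 40 min room temperature, stopped and read Ex 365/Em 440 for AC50.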

[2] = AP1 Signaling Pathway (AID 357; active = well fitted curve in either direction with a large enough effect, not every such curve was filed as active; note: % is set by controls: 0 for no effect and ±100 for the full control effect); conditions: ME-180 AP-1-bla reporter, EGF-induced, beta-lactamase ratio, 5 h; at 7.69 µM (top of the series) unless noted
Method in brief: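 AP-1-bla ME-180 cells with beta-lactamase reporter under AP-1 response element, stimulated with EC50 EGF; compounds titrated, 5 hours at 37 degrees Celsius. CCF4 read at 460/530 nm ratio; positive and negative modulators judged by AC50.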

[3] = NFAT Signaling Pathway (AID 444; active = well fitted curve in either direction with a large enough effect, not every such curve was filed as active;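 note: carbachol stimulus at about its EC50 of 1 µM final; % is set by controls: 0 for no effect and ±100 for the full control effect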); conditions: Jurkat NFAT-bla M1, carbachol, beta-lactamase ratio, 5 h; at 7.69 µM (top of the series) unless noted
Method in brief: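 Read-out: CCF4 FRET ratio (460 nm/530 nm) after 1 h RT dye loading, used for %activity and AC50 from titration series. Cells: Jurkat NFAT-β-lactamase/M1 line, treated with compound plus 1 uM carbachol for 5 h, 37 °C.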

[4] = molecular target: Glucocorticoid receptor (Homo sapiens) (UniProt P04150); test: GR-GFP Redistribution (AID 450;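 active = compounds whose dose series gives a full or clear partial fitted curve of increased nuclear translocation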; note: potency is the fitted concentration of half-maximal effect); conditions: U2OS GR-GFP nuclear translocation, laser cytometry, 2 h
Glucocorticoid receptor (Homo sapiens), sequence (P04150 whole entry, looked up, the tested form may be a part): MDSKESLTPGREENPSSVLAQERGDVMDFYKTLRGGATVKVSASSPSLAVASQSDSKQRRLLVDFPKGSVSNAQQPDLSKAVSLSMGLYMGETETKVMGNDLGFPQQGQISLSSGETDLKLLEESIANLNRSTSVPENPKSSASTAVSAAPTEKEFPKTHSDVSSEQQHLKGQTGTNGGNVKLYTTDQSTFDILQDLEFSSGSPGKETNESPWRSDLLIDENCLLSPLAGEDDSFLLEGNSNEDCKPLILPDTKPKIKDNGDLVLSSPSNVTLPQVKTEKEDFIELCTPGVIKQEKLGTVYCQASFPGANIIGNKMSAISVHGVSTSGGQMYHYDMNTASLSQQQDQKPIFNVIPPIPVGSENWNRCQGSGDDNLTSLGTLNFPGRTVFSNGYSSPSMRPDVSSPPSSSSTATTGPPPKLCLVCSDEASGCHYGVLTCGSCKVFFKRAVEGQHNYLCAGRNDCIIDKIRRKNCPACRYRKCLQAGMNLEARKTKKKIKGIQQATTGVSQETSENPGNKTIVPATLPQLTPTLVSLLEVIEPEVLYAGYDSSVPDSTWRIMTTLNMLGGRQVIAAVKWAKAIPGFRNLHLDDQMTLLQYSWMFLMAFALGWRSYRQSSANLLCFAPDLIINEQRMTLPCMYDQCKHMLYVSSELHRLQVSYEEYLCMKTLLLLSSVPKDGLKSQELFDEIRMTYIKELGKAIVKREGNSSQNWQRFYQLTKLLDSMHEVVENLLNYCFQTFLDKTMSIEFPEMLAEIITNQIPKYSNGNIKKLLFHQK

[5] = molecular target: Glucocorticoid receptor (Homo sapiens) (UniProt P04150); test: GR-EFC Redistribution (AID 451; calls by dose curve; note: potency is the fitted concentration of half-maximal effect); conditions: CHO-K1 GR-EFC translocation, beta-gal luminescence, 2 h
Method in brief: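 Translocation of GR-ED fusion to nuclear EA restores b-gal, read by luminescence after 1 h room-temperature detection. Engineered CHO-K1 biosensor cells, 1,000/well, exposed 2 h at 37 C to titrations up to 46 uM final.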

[6] = molecular target: Mitogen-activated protein kinase 10 (Mus musculus) (UniProt Q61831); test: JNK3 AlphaScreen Assay (AID 530; active = well fitted curve in either direction with a large enough effect, not every such curve was filed as active;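 note: kinase came from lysate of stimulated human HepG2 cells; signal reports phosphorylation of biotinylated GST-cJun 1-79 at Ser73 with 10 µM ATP; % is set by controls: 0 for no effect and ±100 for the full control effect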); conditions: JNK3 lysate, c-Jun phosphorylation; series mostly up to 57.1 µM
Method in brief: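 Room-temperature AlphaScreen kinase assay; pre-activated HepG2 lysate as JNK3 source, biotin-GST-cJun(1-79) substrate, 10 uM ATP, compound 15 min preincubation.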

[7] = molecular target: 3',5'-cyclic-AMP phosphodiesterase 4B (Homo sapiens) (UniProt Q07343); test: qHTS Assay for Inhibitors of PDE-IV (AID 607; active = well fitted activation curve with a large enough effect in the main read-out, with a control signal flat, not every such curve was filed as active; note: % of control where 0% means no effect); conditions: HEK293 ACTOne CNG channel cells, membrane potential fluorescence; series mostly up to 22.9 µM
3',5'-cyclic-AMP phosphodiesterase 4B (Homo sapiens), sequence (Q07343 whole entry, looked up): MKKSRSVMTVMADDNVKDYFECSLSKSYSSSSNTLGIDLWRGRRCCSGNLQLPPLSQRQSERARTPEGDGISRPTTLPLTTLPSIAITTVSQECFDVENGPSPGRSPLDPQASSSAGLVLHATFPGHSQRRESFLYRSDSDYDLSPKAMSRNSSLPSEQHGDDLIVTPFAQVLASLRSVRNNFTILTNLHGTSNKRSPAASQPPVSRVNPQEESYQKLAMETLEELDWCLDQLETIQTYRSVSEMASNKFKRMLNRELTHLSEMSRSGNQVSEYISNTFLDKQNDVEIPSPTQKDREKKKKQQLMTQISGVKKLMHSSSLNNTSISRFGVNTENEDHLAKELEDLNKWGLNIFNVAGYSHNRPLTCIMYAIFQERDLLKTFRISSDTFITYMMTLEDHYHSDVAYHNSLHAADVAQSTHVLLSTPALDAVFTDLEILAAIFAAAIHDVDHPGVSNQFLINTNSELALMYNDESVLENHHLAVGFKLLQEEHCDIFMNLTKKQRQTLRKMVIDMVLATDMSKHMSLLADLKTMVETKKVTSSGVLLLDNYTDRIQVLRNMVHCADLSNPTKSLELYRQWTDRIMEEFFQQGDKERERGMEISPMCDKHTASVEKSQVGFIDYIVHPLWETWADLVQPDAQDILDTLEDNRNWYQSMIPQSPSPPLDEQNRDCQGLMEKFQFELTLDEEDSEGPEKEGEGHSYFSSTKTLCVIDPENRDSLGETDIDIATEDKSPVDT
Method in brief: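 HEK293 ACTOne cells with CNG channel (1000/well), endogenous PDE4; membrane potential dye, compounds up to 22.9 uM final. Fluorescence Ex 535/Em 590; RO 20-1724 (100 uM final) as reference.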

[8] = molecular target: Dual specificity protein kinase CLK4 (Homo sapiens) (UniProt Q9HAZ1); test: qHTS Assay for Inhibitors of CDC-like Kinase 4 (Kinase-Glo Assay) (AID 1770); conditions: recombinant Clk4, Kinase-Glo ATP depletion luminescence; series mostly up to 66.7 µM; note: nearly all actives have a fitted effect of over 65% in size; note: potency is the fitted concentration of half-maximal effect
Dual specificity protein kinase CLK4 (Homo sapiens), sequence (Q9HAZ1 whole entry, looked up): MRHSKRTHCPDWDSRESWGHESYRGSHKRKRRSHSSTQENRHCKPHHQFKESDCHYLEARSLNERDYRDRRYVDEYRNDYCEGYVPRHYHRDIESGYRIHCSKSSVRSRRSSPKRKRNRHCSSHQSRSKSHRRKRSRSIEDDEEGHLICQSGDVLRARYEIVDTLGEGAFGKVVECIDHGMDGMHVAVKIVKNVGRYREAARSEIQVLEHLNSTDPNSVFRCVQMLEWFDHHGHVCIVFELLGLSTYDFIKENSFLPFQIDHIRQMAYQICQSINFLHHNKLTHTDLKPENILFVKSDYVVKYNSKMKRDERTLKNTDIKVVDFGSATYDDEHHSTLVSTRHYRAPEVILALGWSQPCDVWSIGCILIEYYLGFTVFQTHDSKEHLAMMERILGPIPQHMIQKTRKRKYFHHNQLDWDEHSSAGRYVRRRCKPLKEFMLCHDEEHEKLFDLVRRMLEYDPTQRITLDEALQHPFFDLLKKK
Method in brief: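 Inhibition was judged from remaining ATP, measured by Ultra-Glo luciferase bioluminescence after Clk4 (25 nM) had acted on RS peptide at 1 uM ATP for 4.5 hours, room temperature.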

[9] = molecular target: Dual specificity protein kinase CLK4 (Homo sapiens) (UniProt Q9HAZ1); test: qHTS Assay for Inhibitors of CDC-like Kinase 4 (ADP-FP Assay) (AID 1795); conditions: Transcreener ADP fluorescence polarization; series mostly up to 50 µM;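 note: recombinant human CLK4 phosphorylating RS repeat peptide at 1 µM ATP; % is set by controls: 0 for no effect and ±100 for the full control effect; nearly all actives have a fitted effect of over 60% in size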
Method in brief: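 Inhibition of ADP formation by 6.25 nM Clk4 is measured using 1 uM ATP and 100 uM RS repeat peptide over one hour. Produced ADP displaces a fluorescent tracer from antibody, lowering polarization.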

[10] = molecular target: Ubiquitin carboxyl-terminal hydrolase 1 (Homo sapiens) (UniProt O94782); test: Inhibitors of USP1/UAF1: Pilot qHTS (AID 504865); conditions: purified USP1/UAF1, Ub-rhodamine cleavage fluorescence; series mostly up to 54.9 µM;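 note: rhodamine fluorescence freed from ubiquitin-rhodamine substrate followed over time; top concentration of the series differs between compounds; % is set by controls: 0 for no effect and ±100 for the full control effect; nearly all actives have a fitted effect of over 35% in size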
Ubiquitin carboxyl-terminal hydrolase 1 (Homo sapiens), sequence (O94782 whole entry, looked up): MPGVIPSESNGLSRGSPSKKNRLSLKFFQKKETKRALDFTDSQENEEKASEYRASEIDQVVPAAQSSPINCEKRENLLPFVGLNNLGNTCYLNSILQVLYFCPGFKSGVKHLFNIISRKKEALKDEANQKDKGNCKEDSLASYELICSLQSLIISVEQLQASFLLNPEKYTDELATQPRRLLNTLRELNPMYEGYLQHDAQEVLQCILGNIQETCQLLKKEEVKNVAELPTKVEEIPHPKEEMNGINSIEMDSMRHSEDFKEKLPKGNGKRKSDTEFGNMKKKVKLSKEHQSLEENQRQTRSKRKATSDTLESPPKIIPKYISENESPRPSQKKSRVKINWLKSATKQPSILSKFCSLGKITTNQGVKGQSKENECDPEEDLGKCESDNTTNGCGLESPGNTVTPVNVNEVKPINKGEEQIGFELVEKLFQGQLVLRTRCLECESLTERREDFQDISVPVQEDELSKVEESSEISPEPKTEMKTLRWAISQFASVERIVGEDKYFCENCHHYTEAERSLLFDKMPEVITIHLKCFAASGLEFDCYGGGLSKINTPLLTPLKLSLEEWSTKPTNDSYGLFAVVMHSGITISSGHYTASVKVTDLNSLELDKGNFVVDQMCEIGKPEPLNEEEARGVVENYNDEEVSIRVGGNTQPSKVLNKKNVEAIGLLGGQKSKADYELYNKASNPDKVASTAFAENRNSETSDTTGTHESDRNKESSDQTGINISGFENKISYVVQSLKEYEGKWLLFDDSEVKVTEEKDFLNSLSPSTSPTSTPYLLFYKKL
Method in brief: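 Kinetic fluorescence assay: 1nM USP1/UAF1, 15 min compound preincubation, then 150nM Ub-Rho; 480/540 nm.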

[11] = Primary qHTS for small molecule stabilizers of the endoplasmic reticulum resident proteome: Secreted ER Calcium Modulated Protein (SERCaMP) assay (AID 1508630); conditions: SH-SY5Y GLuc-SERCaMP (Gaussia luciferase released on ER calcium loss) secretion, thapsigargin, luminescence; series mostly up to 38.4 µM; note: % is set by controls: 0 for no effect and ±100 for the full control effect
Method in brief: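 GLuc-SERCaMP-expressing SH-SY5Y cells, pretreated 16 h with compound, are challenged with thapsigargin to empty ER calcium stores; after 4 h, coelenterazine is added directly to the medium and luminescence is imaged.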

[12] = Stat Signaling Pathway (AID 446; active = well fitted curve in either direction with a large enough effect, not every such curve was filed as active); conditions: ME-180 SIE beta-lactamase reporter, IL-6 stimulated, 5 h; at 7.69 µM (top of the series) unless noted
Method in brief: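 ME-180 cells carrying a SIE-driven beta-lactamase reporter are stimulated with 40 pM IL-6 for 5 h at 37C in the presence of compound. The 460/530 nm FRET substrate ratio is read after 2.5 h at RT. Data are normalised to 300 pM IL-6 and to 125 nM JAK inhibitor controls.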

[13] = molecular target: Cytochrome P450 3A4 (Homo sapiens) (UniProt P08684); test: qHTS Assay for Activators of Cytochrome P450 3A4 (AID 885); conditions: recombinant CYP3A4, Luciferin-PPXE luminescence, 60 min; series mostly up to 57.1 µM; note: nearly all actives have a fitted effect of over 65% in size
Cytochrome P450 3A4 (Homo sapiens), sequence (P08684 whole entry, looked up): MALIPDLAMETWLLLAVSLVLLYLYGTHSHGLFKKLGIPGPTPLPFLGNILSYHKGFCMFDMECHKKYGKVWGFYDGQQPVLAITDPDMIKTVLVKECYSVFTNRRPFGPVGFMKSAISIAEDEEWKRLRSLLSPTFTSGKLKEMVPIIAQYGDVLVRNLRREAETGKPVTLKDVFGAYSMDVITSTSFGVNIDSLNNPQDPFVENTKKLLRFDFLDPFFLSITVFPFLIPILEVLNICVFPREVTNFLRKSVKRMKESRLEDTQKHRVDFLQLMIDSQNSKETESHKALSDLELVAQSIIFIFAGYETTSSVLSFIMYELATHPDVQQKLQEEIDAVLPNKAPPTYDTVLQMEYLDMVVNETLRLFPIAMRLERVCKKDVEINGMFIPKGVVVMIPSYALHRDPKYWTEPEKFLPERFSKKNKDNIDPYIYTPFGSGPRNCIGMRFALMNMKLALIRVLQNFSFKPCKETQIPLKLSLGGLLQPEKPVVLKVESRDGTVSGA
Method in brief: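 Human CYP3A4 (20 nM) with Luciferin-PPXE at 25 uM (its KM) in 200 mM KPO4; 10 min compound preincubation, then NADPH regeneration and 60 min reaction at RT. Luciferin read by luminescence; normalized to 57 uM ketoconazole full inhibition.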

[14] = molecular target: Cytochrome P450 1A2 (Homo sapiens) (UniProt P05177); test: p450-cyp1a2 (AID 410; calls by dose curve; note: potency is the fitted concentration of half-maximal effect;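 for activity change, negative = inhibition: -100% = full effect of reference inhibitor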); conditions: recombinant CYP1A2, luciferin-ME demethylation, luminescence; series mostly up to 57 µM
Cytochrome P450 1A2 (Homo sapiens), sequence (P05177 whole entry, looked up): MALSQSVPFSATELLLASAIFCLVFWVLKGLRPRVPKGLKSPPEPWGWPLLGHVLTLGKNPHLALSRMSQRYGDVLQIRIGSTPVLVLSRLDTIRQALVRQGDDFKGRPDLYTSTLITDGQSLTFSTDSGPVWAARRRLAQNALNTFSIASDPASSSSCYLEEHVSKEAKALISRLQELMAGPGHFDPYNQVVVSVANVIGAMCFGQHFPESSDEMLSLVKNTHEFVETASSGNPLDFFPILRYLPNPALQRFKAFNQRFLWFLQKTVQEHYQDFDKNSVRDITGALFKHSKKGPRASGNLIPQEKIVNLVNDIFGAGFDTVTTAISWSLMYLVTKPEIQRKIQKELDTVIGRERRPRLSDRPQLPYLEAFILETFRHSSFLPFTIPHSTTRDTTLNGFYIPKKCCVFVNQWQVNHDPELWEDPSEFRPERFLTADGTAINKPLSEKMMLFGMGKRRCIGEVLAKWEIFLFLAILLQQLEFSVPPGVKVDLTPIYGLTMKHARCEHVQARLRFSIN
Method in brief: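 Human CYP1A2 (20nM) demethylated Luciferin-ME at its Km (100uM) in 100mM KPO4. After 10 min compound preincubation, NADPH regeneration ran the reaction 60 min at room temperature. Luciferin was read by luminescence, normalized to 57 uM furafylline.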

[15] = qHTS Assay for Identification of Small Molecule Agonists for Hypoxia Response Element Signaling Pathway (AID 914; active = well fitted activation curve with a large enough effect in the signal ratio, with a control signal flat, not every such curve was filed as active; the % refers to the signal ratio; note: potency is the fitted concentration of half-maximal effect; for activation: % of control where 0% means no effect); conditions: ME-180 (cervical carcinoma) HRE-bla reporter, beta-lactamase ratio, CoCl2, 17 h; activation: stronger effect = higher value
Method in brief: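 A beta-lactamase reporter under hypoxia response element control in ME-180 cells served as the system. Compound titrations plus EC50 CoCl2 ran 17 h at 37 degrees Celsius; AC50 values were fitted from %Activity.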

[16] = molecular target: Cytochrome P450 3A4 (Homo sapiens) (UniProt P08684); test: qHTS Assay for Inhibitors and Substrates of Cytochrome P450 3A4 (AID 884); conditions: recombinant CYP3A4, Luciferin-PPXE luminescence; series mostly up to 57.1 µM; note: potency is the fitted concentration of half-maximal effect; nearly all actives have a fitted effect of over 50% in size
Method in brief: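 20 nM human CYP3A4 with 25 uM Luciferin-PPXE (at KM) in 200 mM KPO4, preincubated 10 min with compound; NADPH regeneration started a 60 min RT reaction. Luciferin detected by luminescence, normalized to 57 uM ketoconazole as full inhibition.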

[17] = molecular target: Cytochrome P450 2C19 (Homo sapiens) (UniProt P33261); test: qHTS Assay for Inhibitors and Substrates of Cytochrome P450 2C19 (AID 899); conditions: recombinant CYP2C19, luciferin-H EGE luminescence; series mostly up to 57.1 µM; note: potency is the fitted concentration of half-maximal effect; nearly all actives have a fitted effect of over 60% in size
Cytochrome P450 2C19 (Homo sapiens), sequence (P33261 whole entry, looked up): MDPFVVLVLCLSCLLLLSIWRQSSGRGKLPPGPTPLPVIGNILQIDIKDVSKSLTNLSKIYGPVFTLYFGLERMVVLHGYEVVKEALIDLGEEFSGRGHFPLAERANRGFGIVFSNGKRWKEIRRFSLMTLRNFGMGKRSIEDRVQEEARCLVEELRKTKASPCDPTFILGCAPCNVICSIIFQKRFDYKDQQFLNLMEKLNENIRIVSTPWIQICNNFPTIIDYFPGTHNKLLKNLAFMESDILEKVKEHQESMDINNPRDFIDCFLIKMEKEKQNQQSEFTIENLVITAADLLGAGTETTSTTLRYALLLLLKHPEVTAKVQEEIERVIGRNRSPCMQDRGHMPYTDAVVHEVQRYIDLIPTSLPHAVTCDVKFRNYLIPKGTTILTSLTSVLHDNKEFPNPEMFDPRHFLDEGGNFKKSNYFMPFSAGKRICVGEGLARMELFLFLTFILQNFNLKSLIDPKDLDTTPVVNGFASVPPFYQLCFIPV
Method in brief: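 Reactions contain 5nM enzyme, 10uM Luciferin-H EGE (KM) and 50mM KPO4; compound preincubates 10 min at 37C, NADPH regeneration starts turnover for 60 min. Luminescence after detection reagent gives activity.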

Structure (SMILES) | Potency [1] | activity change, negative = inhibition [2] | activity change, negative = inhibition [3] | Potency [4] | Potency [5] | Potency [6] | Potency [7] | Potency [8] | Potency [9] | Potency [10] | outcome [11] | activity, negative = inhibition [12] | Potency [13] | Potency [14] | Potency [15] | activation [15] | Potency [16] | Potency [17]
CN(Cc1ccco1)c1cc(-c2ccccc2C(F)(F)F)ncn1 | > 11.4 µM | 9.11% | -16.3% | > 46 µM | > 46 µM | inactive | inactive | inactive | inactive | inactive | inactive |  |  |  |  |  |  | 
COc1cccc(Nc2ncc3nc(-c4ccc(Cl)cc4)c(=O)n(C[C@H]4CCCO4)c3n2)c1 | > 11.4 µM | -20.5% | 2.35% | > 9.22 µM | > 46 µM | inactive | inactive | inactive | inactive |  | inactive | 4.74% | inactive |  |  |  |  | 
Cc1cnc(CNc2nc(-c3cccc(NS(C)(=O)=O)c3)nc3ccccc23)cn1 | > 11.4 µM | -28.3% | 19.4% | > 46 µM | > 46 µM | inactive | inactive | inactive | inactive | inactive | inactive | -4.54% |  |  |  |  |  | 
CN1CCN(c2ncc3nc(-c4cn(C)c5ccccc45)c(=O)n(CCc4ccccc4)c3n2)CC1 | > 11.4 µM |  |  |  | > 46 µM | inactive | inactive | inactive | inactive | inactive | inactive |  | inactive | inactive | 3.16 µM (active) |  |  | 
Cn1c(=O)c(-c2cccc(F)c2)nc2cncnc21 | > 11.4 µM | -15.2% | 8.36% | > 9.22 µM | > 46 µM | inactive | inactive | inactive | inactive | inactive | inactive | -5.84% | inactive |  |  | -8.58% |  | 
Cn1c(=O)c(-c2cc(F)cc(F)c2)nc2cnc(Nc3ccccc3)nc21 | > 11.4 µM | -3.31% | 6.94% | > 9.22 µM | > 46 µM | inactive | inactive | inactive | inactive | inactive | inactive | 4.13% |  |  |  |  |  | 
Cc1cnc(CNc2nc(-c3ccccc3C(F)(F)F)nc3ccccc23)cn1 | > 11.4 µM | -16.3% | 12.8% | > 46 µM | > 46 µM | inactive |  | inactive | inactive |  | inactive | -2.08% | inactive | 12.6 µM (active) |  |  | 5.01 µM (active) | 
COCCNc1nc(-c2ccoc2)nc2ccccc12 | > 11.4 µM | 1.3% | -13.7% | > 46 µM | > 46 µM | inactive |  | inactive | inactive | inactive | inactive | 8.88% | inactive |  |  |  |  | 
COc1cccc(-c2cc(NCc3ccccc3OC)ncn2)c1 | > 11.4 µM | -14.5% | 6.41% | > 46 µM | > 46 µM | inactive | inactive | 15.8 µM (active) |  |  | inactive | -1.37% | inactive | 1.26 µM (active) |  |  |  | 7.94 µM (active)
COc1ccc2[nH]cc(CCNc3ccnc(-c4ccc(C(=O)N(C)C)cc4)n3)c2c1 | > 11.4 µM | -14.6% | -3.74% | > 46 µM | > 46 µM | inactive | inactive | inactive | inactive |  | inactive | -20.4% | inactive | 12.6 µM (active) |  |  | 3.16 µM (active) | 
COCCn1c(=O)c(-c2cccs2)nc2cncnc21 | > 11.4 µM | -17.4% | 11.8% | > 9.22 µM | > 46 µM | inactive |  | inactive | inactive | inactive | inactive | -2.25% | inactive | 3.16 µM (active) |  |  |  | 
CCNc1ncc2nc(-c3cn(C)c4ccccc34)c(=O)n(Cc3ccc(F)cc3)c2n1 | > 11.4 µM | -5.76% | 2.58% | > 9.22 µM | > 46 µM | inactive | inactive | inactive |  | inactive | inactive |  | inactive | 15.8 µM (active) | 2.51 µM (active) |  |  | 
Cc1cnc(CNc2cc(-c3ccccc3CN(C)C)ncn2)cn1 | > 11.4 µM | 17.7% | -9.03% | > 46 µM | > 46 µM | inactive | inactive | inactive | inactive | inactive | inactive | 7.96% |  |  |  |  |  | 
